Among all 310,000 compounds or so, about 11,000 (3.5%) were called active. A call without a number means that no potency is given here. Inconclusive results (about 8%) are left out. The full list was thinned out, with actives kept by preference. Values without a mark were called inactive. The call rests on the fitted dose curve; in most records, active means well fitted inhibition curve with a large enough effect; inconclusive means small, poorly fitted or top-dose-only effect, or effect the other way; inactive means flat fitted curve, though single readings scatter.
Test: VP16 counterscreen qHTS for inhibitors of ROR gamma transcriptional activity;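 further: Gal4-VP16 expression switched on by copper sulfate through the metallothionein promoter; nearly all actives have a fitted effect of over 50% in size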
Details: Drosophila S2 Gal4-VP16 UAS-luciferase, luminescence, 20 h; series mostly up to 53.6 µM
Potency means the concentration at half of the fitted maximal effect.

Structure (SMILES) | Potency | activity, negative = inhibition
S=C(NCc1ccc(Cl)cc1)NC1CCCCC1 | 7.94 µM (active) | –
O=C(Nc1ccncc1)Nc1ccc(F)cc1 | inactive | –
CC(NCC(=O)Nc1cc(Cl)cc(Cl)c1)c1ccccc1 (configuration not stated) | inactive | –
Cc1cc(C)cc(NC(=O)NC2CCCCCCC2)c1 | inactive | –
COc1ccc(C/C(N)=N/OC(=O)c2ccco2)cc1OC | inactive | –
CCC(=O)Nc1nc(C)c(C(=O)Nc2cccc(Cl)c2)s1 | inactive | –
O=C(NNC(=S)NC1CCCCC1)c1ccccc1Cl | – | -4.51% [at 10 µM]
COc1ccccc1NC(=O)c1ccc(C)s1 | inactive | –
CCOc1ccc(/C=N/NC(N)=S)cc1 | 10 µM (active) | –
CCN1/C(=C/C(=S)Nc2ccccc2)Sc2ccccc21 | 12.6 µM (active) | –
CCOC(=O)c1c(-c2cccc(C)c2)csc1NC(=O)c1c(-c2ccccc2)noc1C | inactive | –
C/C(=N\NC(=O)c1ccccc1C)c1ccc(N2CCOCC2)cc1 | inactive | –
Cc1cccc(NC(=O)c2cccnc2Cl)n1 | inactive | –
Clc1cccc(Cl)c1OCCOCCNCc1ccccc1 | inactive | –
Cc1cc(-c2nnc(SCC(=O)Nc3ccc(S(N)(=O)=O)cc3)n2N)n[nH]1 | inactive | –
COc1ccc2oc(C(=O)NCc3ccco3)c(C)c2c1 | inactive | –
Cc1cccc(OCC(=O)NCC(=O)N/N=C/c2ccc(N(C)C)cc2)c1 | inactive | –
Cc1cc(-n2nc(C)cc2C)n2nc(C)c(-c3ccccc3)c2n1 | inactive | –
COC(=O)c1ccc(COc2ccc(/C=C/C(=O)c3ccc(OC)c(CSCC(=O)O)c3)cc2OC)cc1 | inactive | –
CC1=NN(C(=O)CCc2ccccc2O)C(O)(C(F)(F)F)C1 (configuration not stated) | 12.6 µM (active) | –
CN(C)/C=C1/C(=O)Nc2ccccc21 | inactive | –
COC(=O)C1CCN(C(=O)c2ccc3oc(Cc4ccc(Cl)cc4)nc3c2)CC1 | inactive | –
COc1ccccc1N1CCN(C(=O)CCS(=O)(=O)c2ccc3c(c2)NC(=O)C(C)S3)CC1 (configuration not stated) | inactive | –
CCc1ccc(-c2nnn(Cc3nc4ccccc4s3)n2)cc1 | 10 µM (active) | –
COc1ccc(-c2cn3ccc(C)cc3n2)cc1 | 5.01 µM (active) | –
Cc1ccc(OS(=O)Nc2cccc3nccnc23)cc1 (configuration not stated) | 3.16 µM (active) | –

Structure (SMILES) | Potency | activity, negative = inhibition
O=C(CN1CCC(NC(=O)Nc2ccccc2)CC1)Nc1cccc([N+](=O)[O-])c1 | inactive | –
COc1ccccc1C(=O)NNC(=O)CCN1C(=O)/C(=C\c2ccccc2)SC1=S | inactive | –
COc1ccccc1CN1CC(C(=O)NCCc2cn[nH]c2)CCC1=O (configuration not stated) | inactive | –
Cc1occc1C(=O)Nc1nnc(C2CCCCC2)s1 | inactive | –
COC(=O)c1ccc(NC(=S)NN2CCOCC2)cc1 | inactive | –
Cn1nccc1C(=O)N1CCCC(C(=O)c2ccc(Oc3ccccc3)cc2)C1 (configuration not stated) | inactive | –
CCOC(=O)c1cc(C(=O)Nc2ccc(S(=O)(=O)Nc3ccc(OC)cc3)cc2)nn1C | inactive | –
CCCCn1c(=S)[nH]c2ncccc2c1=O | 3.55 µM (active) | –
CC1CN(C(=S)Nc2ccccc2F)CC(C)O1 (configuration not stated) | inactive | –
Oc1cccc(/C=N/Nc2ccc(Cl)nn2)c1O | 2.82 µM (active) | –
Nc1nonc1-n1nnc(C(=O)N/N=C/C2CCCCC2)c1-c1ccccc1 | inactive | –
O=C(Cc1ccccc1)NCc1ccc(F)cc1 | inactive | –
CCn1c2ccc(F)cc2c2nnc(SCCN3CCOCC3)nc21 | inactive | –
COc1ccc(C(=O)N(C)CC(O)c2ccccc2)cc1OC1CCN(C(C)=O)CC1 (configuration not stated) | inactive | –
CC(=O)c1ccc(N2CCN(C(=O)C3CCN(S(=O)(=O)c4ccc5c(c4)CC(C)N5C(=O)C4CC4)CC3)CC2)cc1 (configuration not stated) | inactive | –
COC(=O)c1cccnc1NC(=S)NC(C)C | 4.47 µM (active) | –
CC(=O)c1ccc(N2CCN(C(=O)CCc3ccccc3)CC2)cc1 | inactive | –
CCC(=O)N1CCN(c2ccccc2NC(=O)COc2cccc(C)c2C)CC1 | inactive | –
O=C(COC(=O)c1ccc(F)cc1)Nc1nc2ccc([N+](=O)[O-])cc2s1 | inactive | –
CC(C)CNS(=O)(=O)c1ccc(CCC(=O)NCc2ccc(Cl)cc2)cc1 | inactive | –
O=C(/C=C/c1ccc(F)cc1)NC(=S)NNC(=O)c1cccnc1 | 10 µM (active) | –
COC(=O)c1ccc2c(=O)n(CC3CCCO3)c(=S)[nH]c2c1 (configuration not stated) | 5.01 µM (active) | –
CCCn1cc(S(=O)(=O)c2ccc(C)cc2)c(=O)c2cc(OCC)ccc21 | inactive | –
COc1ccc(CNC(=O)c2cc(=O)c3c(C)cc(C)cc3o2)cc1 | inactive | –
Cc1c(Cl)cccc1NC(=O)NCCCN1CCCC1=O | inactive | –
Cc1cccc(N(C)C(=O)CN2C(=O)COc3ccc(S(=O)(=O)N4CCCCCC4)cc32)c1 | inactive | –
